PubChem BioAssay (NCI)
Compounds without any hit were thinned out: in the full panel of roughly 83,000, 20% have a hit.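 Each cell line was grown in a 96-well plate and treated with one concentration of compound for 48 hours. Values below 10 were considered active.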 Active and inactive are the calls of the source.

How the values were obtained:
Assay in all cases: NCI-60 one-dose screen, 48 h (100 = growth as untreated, 0 = no growth, -100 = all killed)
[1] = system: NCI-H23 lung
[2] = system: NCI-H226 lung
[3] = system: NCI-H322M lung
[4] = system: HOP-62 NSCLC
[5] = system: NCI-H460 lung
[6] = system: HOP-92 NSCLC
[7] = system: NCI-H522 lung
[8] = system: A549/ATCC NSCLC
[9] = system: 786-0 renal
[10] = system: COLO 205 colon
[11] = system: DU-145 prostate
[12] = system: K-562 leukemia; settings: 10 µM unless noted
[13] = system: MALME-3M melanoma
[14] = system: MDA-MB-231 breast
[15] = system: RXF 393 renal
[16] = system: SF-268 CNS
[17] = system: SF-295 CNS
[18] = system: SF-539 CNS
[19] = system: UACC-257 melanoma
[20] = system: M14 melanoma

Measured: growth

COc1ccc(NC(=O)Cn2c(/C=C/c3cccc(Br)c3)nc3ccccc3c2=O)cc1
inactive: [1]; 10 µM unless noted 59.3% | [3]; 10 µM unless noted 58.1% | [5]; 10 µM unless noted 32% | [6]; 10 µM unless noted 11% | [7]; 10 µM unless noted 42.6% | [8]; 10 µM unless noted 16.5% | [10]; 10 µM unless noted 70.4% | [11]; 10 µM unless noted 79.1% | [12] 86.3% | [13]; 10 µM unless noted 48.7% | [16]; 10 µM unless noted 65.2% | [17]; 10 µM unless noted 48.9% | [19]; 10 µM unless noted 71.1% | [20]; 10 µM unless noted 50.2%
active: [2]; 10 µM unless noted 6.61% | [4]; 10 µM unless noted 2.11% | [9]; 10 µM unless noted -44.4% | [14]; 10 µM unless noted -38.4% | [15]; 10 µM unless noted -16.3% | [18]; 10 µM unless noted -23.4%

CC/C(=C(\c1ccc(O)cc1)c1ccc(OCCN(C)C(=O)CCOCCNC(=O)c2ccc3c(c2)CN([C@@H]2CCC(=O)NC2=O)C3=O)cc1)c1ccccc1
inactive: [1]; 1 µM 105% | [1]; 10 µM 97.2% | [2]; 1 µM 87.2% | [2]; 10 µM 66.3% | [3]; 1 µM 101% | [3]; 10 µM 88.1% | [4]; 1 µM 95.1% | [4]; 10 µM 94.4% | [5]; 1 µM 115% | [5]; 10 µM 114% | [6]; 1 µM 37.9% | [6]; 10 µM 43.7% | [7]; 1 µM 92.6% | [7]; 10 µM 95.3% | [8]; 1 µM 85% | [8]; 10 µM 82.2% | [9]; 1 µM 96.6% | [9]; 10 µM 93.4% | [10]; 1 µM 95.4% | [10]; 10 µM 94.5% | [11]; 1 µM 105% | [11]; 10 µM 109% | [13]; 1 µM 78.4% | [13]; 10 µM 52.5% | [14]; 1 µM 33.7% | [14]; 10 µM 21.8% | [15]; 1 µM 102% | [15]; 10 µM 90% | [16]; 1 µM 89.3% | [16]; 10 µM 100% | [17]; 1 µM 96.2% | [17]; 10 µM 93.2% | [18]; 1 µM 94.6% | [18]; 10 µM 88.9% | [19]; 1 µM 101% | [19]; 10 µM 88.3% | [20]; 1 µM 90.5% | [20]; 10 µM 92.8%

COc1ccc2[nH]c(=O)c(CSc3ccccc3Nc3nccc(-c4ccc(Cl)cc4)n3)cc2c1
inactive: [1]; 10 µM unless noted 43.2% | [2]; 10 µM unless noted 45.7% | [3]; 10 µM unless noted 69.5% | [4]; 10 µM unless noted 69.2% | [5]; 10 µM unless noted 33.3% | [6]; 10 µM unless noted 36.6% | [8]; 10 µM unless noted 52.5% | [9]; 10 µM unless noted 43.4% | [10]; 10 µM unless noted 61.8% | [11]; 10 µM unless noted 48.7% | [12] 39.7% | [13]; 10 µM unless noted 32.1% | [14]; 10 µM unless noted 60.9% | [16]; 10 µM unless noted 55.1% | [17]; 10 µM unless noted 32.8% | [18]; 10 µM unless noted 21.7% | [19]; 10 µM unless noted 73.4% | [20]; 10 µM unless noted 68.5%
active: [7]; 10 µM unless noted 4.52% | [15]; 10 µM unless noted -4.36%

CC(C)(C)C(=O)c1c2c(c3ccc4c5ccccc5ccc4n13)C(=O)c1ccccc1C2=O
active: [13]; 10 µM unless noted 9.73%
inactive: [1]; 10 µM unless noted 73.5% | [2]; 10 µM unless noted 73.1% | [3]; 10 µM unless noted 97.5% | [4]; 10 µM unless noted 84.6% | [5]; 10 µM unless noted 55.9% | [6]; 10 µM unless noted 104% | [7]; 10 µM unless noted 91.5% | [8]; 10 µM unless noted 84.9% | [9]; 10 µM unless noted 109% | [10]; 10 µM unless noted 102% | [11]; 10 µM unless noted 95.6% | [12] 103% | [14]; 10 µM unless noted 85.7% | [15]; 10 µM unless noted 105% | [16]; 10 µM unless noted 101% | [17]; 10 µM unless noted 99.6% | [18]; 10 µM unless noted 87.2% | [19]; 10 µM unless noted 105% | [20]; 10 µM unless noted 71.3%

O=C1CCC(N2C(=O)c3cccc(NCCOCCOCCOCCC(=O)NCCCC(=O)NC(c4ccc5c(c4)OCO5)c4cc(Cl)c5cccnc5c4O)c3C2=O)C(=O)C1 (stereo not drawn)
inactive: [1]; 10 µM unless noted 45.1% | [2]; 10 µM unless noted 45% | [3]; 10 µM unless noted 39.5% | [4]; 10 µM unless noted 34.3% | [5]; 10 µM unless noted 26.6% | [6]; 10 µM unless noted 13.7% | [8]; 10 µM unless noted 88.3% | [9]; 10 µM unless noted 70.8% | [10]; 10 µM unless noted 24.5% | [11]; 10 µM unless noted 60% | [12] 22.8% | [13]; 10 µM unless noted 29.3% | [14]; 10 µM unless noted 25.3% | [15]; 10 µM unless noted 43.6% | [16]; 10 µM unless noted 24.4% | [17]; 10 µM unless noted 61.6% | [18]; 10 µM unless noted 10.3% | [19]; 10 µM unless noted 29.7% | [20]; 10 µM unless noted 54.8%
active: [7]; 10 µM unless noted 6.82%

Nc1cc2ccccc2c(=O)n1NC(=O)c1ccccc1
inactive: [1]; 10 µM unless noted 87.4% | [2]; 10 µM unless noted 80.8% | [3]; 10 µM unless noted 104% | [4]; 10 µM unless noted 103% | [5]; 10 µM unless noted 105% | [6]; 10 µM unless noted 111% | [7]; 10 µM unless noted 89.3% | [8]; 10 µM unless noted 103% | [9]; 10 µM unless noted 105% | [10]; 10 µM unless noted 111% | [11]; 10 µM unless noted 104% | [12] 97.6% | [13]; 10 µM unless noted 84.4% | [14]; 10 µM unless noted 87% | [15]; 10 µM unless noted 104% | [16]; 10 µM unless noted 95.9% | [17]; 10 µM unless noted 90.6% | [18]; 10 µM unless noted 93.7% | [19]; 10 µM unless noted 104% | [20]; 10 µM unless noted 100%
